Here are results for 92 compounds from PubChem BioAssay AID556 (SRMLSC, 2006).

Each structure is given as a SMILES string. Screen size: about 65,000 compounds; about 320 (0.49%) were called active.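 How the source made its calls: active means the 320 compounds with the highest percent inhibition in the single-dose primary screen, excluding strongly autofluorescent ones (cut at about 32% in these data); inactive means the rest, inconclusive results apart.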 The full list was thinned out, with actives kept by preference.

The assay concerns diphosphomevalonate decarboxylase (Streptococcus pneumoniae D39). As to the kind of experiment: diphosphomevalonate decarboxylase activity blockers – biochemical, PK/LDH-coupled NADH fluorescence, primary screen (AID 556).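 On inhibition: kinetic rate of NADH fluorescence loss reporting ADP formed by the decarboxylase; 0% = full reaction rate with carrier and 100% = no-substrate background rate.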 To be noted: purified DPM-DC, at 10 µM.
The mark [1] stands for this setting: stronger effect = higher value unless noted.
Where [2] appears, read: measured here: pilot screen trials, stronger effect = higher value.

For the compound `Cc1ccc(OS(=O)Nc2cccc3nccnc23)cc1` (centres undefined), the inhibition entry under setting [1] was “inactive”.

Take `CCCCSc1nnc(-c2ccc(NC(=O)CC)cc2)n1C`: the inhibition under setting [1] was 6% (inactive).

For `CC1CCc2sc3nc(N4CCN(CCO)CC4)n4ncnc4c3c2C1` (centres undefined), under setting [1], the inhibition result is “inactive”.

As to `N#Cc1c2c(c(N3CCN(CCO)CC3)n3c1nc1ccccc13)CCCC2`, under setting [1], the inhibition entry was “inactive”.

Consider `CCC(=O)N(Cc1cc2cc(OC)ccc2[nH]c1=O)c1ccccc1C`, for which, under setting [1], the inhibition is 16% (inactive).

For the compound `O=C(Cn1c(=O)n(Cc2ccco2)c(=O)c2ccccc21)NCC1CCCO1` (centres undefined), the inhibition result under setting [1] was “inactive”.

`O=C(CSc1nc2ccccc2o1)N1CCN(c2ccc(Cl)cc2)CC1`: under setting [1], the inhibition is 0.5% [measured here: pilot screen trials, stronger effect = higher value] and the compound was called inactive.

Turning to `CC(CNC(=O)c1ccc(Br)o1)NC(=O)c1ccc(Br)o1` (centres undefined), the inhibition under setting [1] was 2% (inactive).

Regarding `CCc1nnc(NC(=O)c2cccs2)s1`, under setting [1], the inhibition was 5% (inactive).

For `CCCn1c(SCC(=O)Nc2cccc(C(=O)OCC)c2)nnc1-c1ccoc1C`, the inhibition under setting [1] is 2% (inactive).

On to `CCC1=[N+]([O-])C(C)(/C(C)=N\O)N(O)C1(C)C` (centres undefined), for which, under setting [1], the inhibition entry was “inactive”.

Regarding `CN(c1nc2ccccc2n2c(-c3ccco3)nnc12)S(=O)(=O)c1ccccc1`, the inhibition under setting [1] is 48% (active).

In the case of `c1coc(-c2nc3nc4ccccc4n3nc2-c2ccco2)c1`, the inhibition under setting [1] is 4% (inactive).

Consider `CC(=O)Nc1ccc(S(=O)(=O)N2CCCC2C(=O)O)cc1` (centres undefined), for which the inhibition result under setting [1] is “inactive”.

Consider `CCOc1cccc(-n2nnnc2-c2ccc(OC)cc2)c1`, for which, under setting [1], the inhibition is 4.5% [measured here: pilot screen trials, stronger effect = higher value] and the outcome was inactive.

For `O=C(Cc1cccs1)N1CCCC(c2nc(-c3ccc(S(=O)(=O)N4CCCC4)cc3)no2)C1` (centres undefined), under setting [1], the inhibition result is “inactive”.

As for `CCOC(=O)c1ccc(N2C(=O)CC(N3CCC(C(=O)OCC)CC3)C2=O)cc1` (centres undefined), the inhibition entry under setting [1] was “inactive”.

On to `O=C(NC12CC3CC(CC(C3)C1)C2)N1CCCC(CO)C1` (centres undefined), for which the inhibition entry under setting [1] was “inactive”.

Regarding `CC(=O)Oc1cc2c(C(=O)NCCN3CCOCC3)c(C)oc2c2ccccc12`, the inhibition result under setting [1] is “inactive”.

With `CN(C)c1ccc(NC(=O)c2ccncc2)c2ccccc12`, under setting [1], the inhibition is 0% [measured here: pilot screen trials, stronger effect = higher value] and the call was inactive.

With `Cn1c(=O)[nH]c(=O)c2c1nc(CN1CCN(c3ccccc3F)CC1)n2CCc1ccccc1`, the inhibition entry under setting [1] is “inactive”.

On to `Cc1cc(C)n(C(=O)c2ccc(C)c(S(=O)(=O)N3CCOCC3)c2)n1`, for which, under setting [1], the inhibition result is “inactive”.

As for `COc1ccc(C2C3=C(OC(C)=O)c4ccccc4C3=Nc3c2c(=O)n(C)c(=O)n3C)cc1` (centres undefined), the inhibition is, setting by setting: (stronger effect = higher value) 70% (active); under setting [2], 3.5%.

`Cc1cccc(C2c3c(n(C)c(=O)n(C)c3=O)N=C3c4ccccc4C(=O)C32)c1` (centres undefined): the inhibition reads like this: (stronger effect = higher value) 4% (inactive); under setting [2], 1%.

Take `COc1ccc(-c2c3c(=O)n(C)c(=O)n(C)c3cn2NC(C)=O)cc1`: under setting [1], the inhibition is 20% (inactive).

Take `O=C(O)c1cc(S(=O)(=O)N2CCCCCC2)c(Cl)cc1Cl`: the inhibition entry under setting [1] is “inactive”.

Take `COc1ccccc1N1CCN(C(=O)c2ccc(S(=O)(=O)N3CCCCC3)cc2)CC1`: the inhibition result under setting [1] is “inactive”.

With `COC(=O)c1cccc(NC(=O)CN2CCC(NC(=O)c3cc(OC)c(OC)c(OC)c3)CC2)c1`, the inhibition result under setting [1] is “inactive”.

Consider `O=C(Nc1cccc2cccnc12)c1cccc(N2C(=O)CCC2=O)c1`, for which the inhibition under setting [1] was 3% (inactive).

As to `C=C(C)CSc1nc(N)c2c3c(sc2n1)CCC3`, the inhibition under setting [1] is 6% (inactive).

With `COc1cc(Cl)c(C)cc1NC(=O)CSc1nnc(-c2cccnc2)n1Cc1ccco1`, the inhibition result under setting [1] was “inactive”.

As to `O=C(Nc1ccccc1F)c1cc(S(=O)(=O)N2CCCCC2)cs1`, the inhibition result under setting [1] was “inactive”.

As to `COc1ccc(-c2c(C)nn3c(N4CCC(C(=O)N5CCCCC5)CC4)cc(C)nc23)cc1OC`, the inhibition result under setting [1] was “inactive”.

As for `CCCS(=O)(=O)Nc1c(C(=O)O)[nH]c2ccccc12`, under setting [1], the inhibition is 8% [measured here: pilot screen trials, stronger effect = higher value] and the outcome was inactive.

With `Cc1ccc(C)c(N2CCN(C(=O)CCCCn3c(=O)[nH]c4ccccc4c3=O)CC2)c1`, the inhibition entry under setting [1] was “inactive”.

On to `COc1ccc(C(C)=O)cc1COC(=O)Cn1cnc2ccccc2c1=O`, for which the inhibition result under setting [1] is “inactive”.

`O=S(=O)(c1ccc(F)cc1)N1CCN(Cc2ccccc2C(F)(F)F)CC1`: the inhibition entry under setting [1] was “inactive”.

In the case of `CCOc1c(N2CCCCC2)c(=O)c1=O`, the inhibition result under setting [1] is “inactive”.

On to `O=C(CSCc1cccs1)N1CCCC1`, for which, under setting [1], the inhibition is 0% [measured here: pilot screen trials, stronger effect = higher value] and the outcome was inactive.

Take `Cc1c2cn[nH]c(=O)c2c(C)n1Cc1ccc(F)cc1`: the inhibition entry under setting [1] was “inactive”.

As to `CCS(=O)(=O)n1nc(-c2ccccc2)nc1SCc1ccccc1`, the inhibition entry under setting [1] was “inactive”.

As to `CC1=C(C(=O)Nc2ccccc2)C(c2cccs2)C(C#N)=C(SCC#N)N1` (centres undefined), the inhibition by setting is: (stronger effect = higher value) 1% (inactive); under setting [2], 3%.

For `CC1CCCN(Cc2nc3c(c(=O)n(C)c(=O)n3C)n2CC(=O)c2ccccc2)C1` (centres undefined), the inhibition result under setting [1] was “inactive”.

Consider `Cc1cc(Nc2cccc(F)c2)n2ncnc2n1`, for which the inhibition result under setting [1] is “inactive”.

Turning to `Cc1cc(C)c(C#N)c(SCc2[nH]nc3c2C(c2ccccc2)C(C#N)=C(N)O3)n1` (centres undefined), under setting [1], the inhibition was 0% [measured here: pilot screen trials, stronger effect = higher value] and the compound was classed as inactive.

For the compound `CC(C[N+](C)(C)C)OC(N)=O` (centres undefined), the inhibition (stronger effect = higher value) was 1% (inactive) and the inhibition under setting [2] came to 0%.

For `CCOC(=O)CSC1=C(C#N)C(c2ccco2)C(C(=O)OCc2ccccc2)=C(C)N1` (centres undefined), the inhibition under setting [1] is 11% (inactive).

Take `NC(=O)c1ccccc1NC(=O)c1ccccc1F`: the inhibition entry under setting [1] was “inactive”.

For the compound `Cc1nc2ncnn2c(C)c1CCC(=O)N1CCN(C(=O)c2ccco2)CC1`, the inhibition entry under setting [1] was “inactive”.

Turning to `O=C(c1ccccc1)c1ccc(OC(=O)N2CCCC2)cc1`, the inhibition result under setting [1] was “inactive”.

For `COC(=O)c1ccccc1NC(=O)Cn1nc(C(F)(F)F)c2c1CCC2`, under setting [1], the inhibition result was “inactive”.

For `CCN=C1SC(CC(=O)Nc2ccc(C)cc2)C(=O)N1CC` (centres undefined), under setting [1], the inhibition result was “inactive”.

In the case of `Cc1ccccc1Nc1nnc(C)c(=O)[nH]1`, under setting [1], the inhibition was 2% (inactive).

With `CCSc1nc2c(c(=O)[nH]1)C(c1cccnc1)C(C(=O)OC(C)C)=C(C)N2` (centres undefined), under setting [1], the inhibition was 0% [measured here: pilot screen trials, stronger effect = higher value] and the call was inactive.

Turning to `COc1ccc(NC(=O)CCNC(=O)Cn2ccc3ccccc3c2=O)c(OC)c1`, under setting [1], the inhibition is 1.5% [measured here: pilot screen trials, stronger effect = higher value] and the compound was classed as inactive.

For the compound `CCOC(=O)CSc1nnc(NC(=O)c2cccc(S(=O)(=O)N3CCCC3)c2)s1`, under setting [1], the inhibition entry is “inactive”.

Consider `C=CCNC(=O)c1ccc(C)c(Br)c1`, for which the inhibition entry under setting [1] is “inactive”.

As to `CCN(CC)CCNC(=O)C1c2ccccc2C(=O)N(C)C1c1cn(C)c2ccccc12` (centres undefined), the inhibition result under setting [1] was “inactive”.

For `COc1ccccc1CNCc1cccs1`, the inhibition entry under setting [1] is “inactive”.

`COC(=O)c1cc(C(=O)CSc2nc(C)cc(C)n2)ccc1O`: the inhibition result under setting [1] is “inactive”.

Consider `CCOC(=O)Cc1csc(NC(=O)CN(C)S(=O)(=O)c2ccc3c(c2)CCC(=O)N3)n1`, for which, under setting [1], the inhibition is 0% [measured here: pilot screen trials, stronger effect = higher value] and the call was inactive.

In the case of `COc1ccc(OC)c(CNC(=O)CCc2nc(-c3cccs3)no2)c1`, the inhibition result under setting [1] is “inactive”.

In the case of `Cc1nnc(SCCCn2c(N3CCCCC3)nc3c2c(=O)[nH]c(=O)n3C)s1`, under setting [1], the inhibition was 1% [measured here: pilot screen trials, stronger effect = higher value] and the call was inactive.

With `Cc1ccc(C(=O)OCC(=O)NCc2ccc3c(c2)OCO3)s1`, the inhibition under setting [1] is 14% (inactive).

For the compound `C=CCn1c(=O)c2ccccc2n2c(SCC(=O)N3CCCc4ccccc43)nnc12`, the inhibition entry under setting [1] is “inactive”.

In the case of `CCCn1c(=O)c2ccccc2n2c(SCC(=O)/C(C#N)=C(\C)N)nnc12`, the inhibition under setting [1] is 34% (active).

As to `CCCn1cc(SCC(N)=O)c2ccccc21`, under setting [1], the inhibition is 0% [measured here: pilot screen trials, stronger effect = higher value] and the outcome was inactive.

Regarding `COC(=O)c1ccccc1NC(=O)CN(Cc1ccccc1)S(C)(=O)=O`, the inhibition under setting [1] was 5% (inactive).

Consider `CC(=O)c1ccc(N2C(=NC(=O)C(C)C)SC3CS(=O)(=O)CC32)cc1` (centres undefined), for which, under setting [1], the inhibition was 14% (inactive).

On to `CCOCCN(C=O)c1cccc(OC)c1`, for which the inhibition entry under setting [1] is “inactive”.

For `COc1ccc(-c2ccnc(SCC(=O)N3CCOCC3)n2)cc1`, the inhibition result under setting [1] was “inactive”.

Take `COc1cc(NS(=O)(=O)c2ccc(NC(C)=O)cc2)cc(OC)c1`: the inhibition entry under setting [1] was “inactive”.

Turning to `CCC(=O)Nc1sc(C(=O)N2CCCCC2)c(C)c1C#N`, the inhibition entry under setting [1] was “inactive”.

`O=C(CNC(=O)c1ccco1)OCC(=O)c1ccccc1`: under setting [1], the inhibition was 14% (inactive).

Regarding `Cc1ccc2nc(NC(=O)C3CCN(S(=O)(=O)c4ccc5c(c4)oc(=O)n5C)CC3)sc2c1`, under setting [1], the inhibition entry is “inactive”.

Regarding `CCS(=O)(=O)n1nc(-c2ccc(OC)cc2)nc1SC`, the inhibition entry under setting [1] is “inactive”.

As for `Cn1c(SCC(=O)N2CCOCC2)nnc1-c1ccc(NC(=O)c2ccccc2F)cc1`, the inhibition under setting [1] was 100% (active).

Consider `Cc1ccccc1C(=O)Nc1cccc(-c2nnc(SCC(=O)O)n2C)c1`, for which the inhibition under setting [1] was 3% (inactive).

For `Cn1c(SCC(=O)Nc2cccc(O)c2)nnc1-c1ccc(S(=O)(=O)N2CCOCC2)cc1`, the inhibition result under setting [1] is “inactive”.

On to `O=C1OC(NC(=O)c2ccccc2)C(N2CCOCC2)=C1Cl` (centres undefined), for which the inhibition under setting [1] was 9% (inactive).

With `CCOc1ccc(-n2c(SC(C)C(=O)OC)nc3c(c2=O)SCC3)cc1` (centres undefined), the inhibition under setting [1] is 1% (inactive).

Regarding `O=C(NCc1ccccn1)c1cnc2sccn2c1=O`, the inhibition under setting [1] was 27% (inactive).

As for `CC(C)Cc1cc(C(=O)Nc2cc(Br)ccc2O)no1`, the inhibition result under setting [1] was “inactive”.

Regarding `CCCC(C)n1[nH]c(=O)c2c(C)cc(C)nc21` (centres undefined), the inhibition entry under setting [1] is “inactive”.

Regarding `Cc1nnc(SCC(=O)N(C(C)C)C(C)C)nc1C`, the inhibition (stronger effect = higher value) is 4% (inactive) and the inhibition under setting [2] worked out at 0%.

Consider `CC(C)(C)c1ccc(NC(=O)NCc2ccco2)cc1`, for which the inhibition result under setting [1] is “inactive”.

On to `CCCn1c(SCC(=O)c2ccc3c(c2)OCCO3)nnc1C(C)C`, for which the inhibition under setting [1] was 4% (inactive).

Regarding `CS(=O)(=O)N1CCN(C(=O)Cc2ccccc2)CC1`, the inhibition result under setting [1] is “inactive”.

In the case of `CC1(C)Cc2cccc(OCC(=O)Nc3nccs3)c2O1`, the inhibition result under setting [1] is “inactive”.

Take `CCOC(=O)C1CCCN(C(=O)c2sc3nc(C)nc(N4CCOCC4)c3c2C)C1` (centres undefined): the inhibition entry under setting [1] is “inactive”.

For the compound `O=C(CN1CCN(c2ccccn2)CC1)NCc1cccs1`, the inhibition entry under setting [1] was “inactive”.

Take `CC(C)COC(=O)C1C2C=CC3(CN(C(C)c4ccc(Br)cc4)C(=O)C13)O2` (centres undefined): the inhibition reads like this: (stronger effect = higher value) 22% (inactive); under setting [2], 0%.

A word on the inhibition: it is the share of the control response that was lost under treatment.
